# Assay results: PubChem BioAssay (NCATS)
# Inconclusive results are not listed. Entries that show only a call come without a potency. Active and inactive are the calls of the source. Calls follow the shape of the dose curve; as a rule, active = well fitted inhibition curve with a large enough effect; inconclusive = small, poorly fitted or top-dose-only effect; inactive = flat fitted curve, though single readings scatter.
# Tested on: Zika virus NS2B-NS3 protease
# Test: Primary screen GU AMC qHTS for Zika virus inhibitors (AID 1347154); also: nearly all actives have a fitted effect of over 70% in size
# Settings: Zika NS2B-NS3 unlinked protease, AMC fluorogenic substrate; series mostly up to 54.1 µM
# Excerpt: Avindra Nath, Ph.D., National Institute of Neurological Disorders and Stroke (NINDS), Bethesda, MD
# Radhakrishnan Padmanabhan, Ph.D., Georgetown University (GU), Washington D.C.
# Zika Virus causes congenital defects, including microcephaly and is associated with Guillain-Barre syndrome, eningoencephalitis and myelitis in infected adult. […] Using a target-based approach, we hope to establish a screening paradigm to uncover novel, cell-active NS2B-NS3 protease (Zika Virus) specific inhibitors from NCATS' collection of small molecules using qHTS.
# Early Translation Branch (ETB)
# National Center for Advancing Translational Sciences (NCATS), Rockville, MD
# National Institute of Health (NIH), Bethesda, Maryland
# Padmanabhan lab provided the NS2B hydrophilic domain and NS3 protease domain in a noncovalent complex used for the unlinked assay. Control compound aprotinin is obtained from Thermo Scientific (#78432; Waltham, Massachusetts). NS2B-NS3 AMC substrate (Bz-Nle-Lys-Arg-Arg-AMC; Nle-KRR-AMC) purchased from Bachem (#I-1995; Torrance, CA). Ac-VKTGKR-AMC purchased from Genscript or Bachem, Ac-FAAGKR-AMC purchased from Genscript, Ac-GLVKRR-AMC purchased from Genscript, Ac-LKKR-AMC purchased from Genscript.
# GU AMC unlinked NS2B-NS3 protease qHTS protocol
# Briefly, 3 microL of Zika virus unlinked NS2B-NS3 protease (25 nM for linked final concentration), in assay buffer (10 mM Tris-HCl pH 8.0 with 0.01% Tween 20) was dispensed into a 1,536-well solid-bottom black plate (Greiner Bio One, Monroe, NC). […] Plates were then read immediately on a ViewLux High-throughput CCD imager (PerkinElmer, Waltham, MA) equipped with standard UV fluorescence optics (340(30) nm excitation, 450(20) nm emission) then incubated (room temperature, protected from light) for 15 minutes (~20% conversion). The change in fluorescence intensity over the 15-minute reaction period was normalized against no-inhibitor and no-enzyme controls and the resulting percent inhibition data were fitted to a 4-parameter Hill equation. Aprotinin was used as the intraplate control.
# Potency is read from the fitted curve at half-maximal effect.
row,SMILES,Potency
1,COc1ccc(C2CC(c3ccccc3)=NN2c2ccc(S(N)(=O)=O)cc2)cc1 (stereo not given),inactive
2,CN1CCN(CCOc2cc(OC3CCOCC3)c3c(Nc4c(Cl)ccc5c4OCO5)ncnc3c2)CC1,inactive
3,Nc1ncnc2ccccc12,inactive
4,CC=CC[C@@H](C)C(=O)[C@H]1C(=O)N[C@@H](C(C)C)C(=O)N(C)CC(=O)N(C)[C@@H](CC(C)C)C(=O)N[C@@H](C(C)C)C(=O)N(C)[C@@H](CC(C)C)C(=O)N[C@@H](C)C(=O)N[C@H](C)C(=O)N(C)[C@@H](CC(C)C)C(=O)N(C)[C@@H](CC(C)C)C(=O)N(C)[C@@H](C(C)C)C(=O)N1C,inactive
5,CCCCC1C(=O)N(c2ccccc2)N(c2ccccc2)C1=O,inactive
6,N#CC1(c2ccc(NC(=O)c3cccnc3NCc3ccncc3)cc2)CCCC1,inactive
7,COc1ccc2c(Oc3ccc(NC(=O)c4c(C)n(CC(C)(C)O)n(-c5ccccc5)c4=O)cc3F)ccnc2c1,inactive
8,CC(C)(Cc1ccc2ccccc2c1)NC[C@@H](O)COc1cccc(Cl)c1C#N,inactive
9,COc1cc(N2CCC(N3CCN(C)CC3)CC2)ccc1Nc1ncnc(Nc2ccccc2S(=O)(=O)C(C)C)n1,inactive
10,CCNc1cc(NC2CCC(O)CC2)nc(Nc2ccc3c(ccn3Cc3ccccc3)c2)n1 (stereo not given),inactive
11,COc1ccc(-c2coc3cc(O)ccc3c2=O)cc1,26.7 µM (active)
12,CC(C)C(=O)Oc1ccc(CO)cc1[C@H](CCN(C(C)C)C(C)C)c1ccccc1,inactive
13,N[C@H](CSC(c1ccccc1)(c1ccccc1)c1ccccc1)C(=O)O,inactive
14,CC#CCn1c(N2CCC[C@@H](N)C2)nc2c1c(=O)n(Cc1nc(C)c3ccccc3n1)c(=O)n2C,inactive
15,COc1ccc2c3c1OC1C[C@@H](O)C=C[C@@]31CCN(C)C2 (stereo not given in full),inactive
16,CCC(CC)[C@H](NC(C)=O)[C@@H]1[C@H](O)[C@@H](C(=O)O)C[C@@H]1N=C(N)N,inactive
17,NC(N)=Nc1nc(CSCC/C(N)=N/S(N)(=O)=O)cs1,inactive
18,CO[C@H]1C(=O)[C@]2(C)[C@@H](OC)C[C@H]3OC[C@@]3(OC(C)=O)[C@H]2[C@H](OC(=O)c2ccccc2)[C@]2(O)C[C@H](OC(=O)[C@H](O)[C@@H](NC(=O)OC(C)(C)C)c3ccccc3)C(C)=C1C2(C)C,inactive
19,Nc1ncnc2c1ncn2[C@@H]1O[C@@H](CO)[C@H](O)[C@H]1O,inactive
20,O=c1ccn([C@@H]2O[C@H](CO)[C@H](O)[C@H]2O)c(=O)[nH]1,inactive

row,SMILES,Potency
1,COC(=O)N[C@H](C(=O)N1CCC[C@@H]1c1ncc(-c2ccc(-c3ccc(-c4cnc([C@@H]5CCCN5C(=O)[C@@H](NC(=O)OC)C(C)C)[nH]4)cc3)cc2)[nH]1)C(C)C,30.4 µM (active)
2,CC(C)[C@H](CO)Nc1nc(Nc2ccc(C(=O)O)c(Cl)c2)c2ncn(C(C)C)c2n1,inactive
3,O=C1NC(=O)C(c2ccccc2)(c2ccccc2)N1,inactive
4,NC1=N[C@@]2(c3cc(NC(=O)c4ccc(F)cn4)ccc3F)COC[C@@H]2CS1,inactive
5,CC(C)(C)c1cc(C(=O)O)c(NC(=O)Nc2ccc3[nH]ncc3c2)s1,inactive
6,C[N+](C)(C)CC(=O)O,inactive
7,O=C(NC1CCOCC1)c1ccc(-c2cc(-c3cn[nH]c3-c3ccccn3)ccn2)cc1,inactive
8,CC=CCC(C)C(O)C1C(=O)NC(CC)C(=O)N(C)CC(=O)N(C)C(CC(C)C)C(=O)NC(C(C)C)C(=O)N(C)C(CC(C)C)C(=O)NC(C)C(=O)NC(C)C(=O)N(C)C(CC(C)C)C(=O)N(C)C(CC(C)C)C(=O)N(C)C(C(C)C)C(=O)N1C (stereo not given),inactive
9,C[C@@H]1CCN(C(=O)CC#N)C[C@H]1N(C)c1ncnc2[nH]ccc12,inactive
10,CN(C)CCC=C1c2ccccc2COc2ccc(CC(=O)O)cc21,inactive
11,Clc1ccc(-c2nc3sccn3c2C=NOCc2ccc(Cl)c(Cl)c2)cc1,inactive
12,NC(=O)NN=Cc1ccc([N+](=O)[O-])o1,inactive
13,C[C@H](NC(=O)C(=O)Nc1ccccc1C(C)(C)C)C(=O)N[C@@H](CC(=O)O)C(=O)COc1c(F)c(F)cc(F)c1F,inactive
14,COc1ccc(Cc2ccc(NC(N)=O)cc2)cc1-c1cccc(Cl)c1,inactive
15,CS(=O)(=O)N(Cc1ccco1)CC(O)Cn1c2ccccc2c2ccccc21 (stereo not given),inactive
16,O=c1c(O)c(-c2ccc(O)cc2)oc2cc(O)cc(O)c12,inactive
17,CCOC(=O)O[C@]1(C(=O)OCCl)CC[C@@H]2[C@H]3CCC4=CC(=O)C=C[C@]4(C)[C@@H]3[C@@H](O)C[C@@]21C,inactive
18,O=C(O)Cc1cccc2ccccc12,inactive
19,COc1cc(NC(=O)c2ccc(-c3ccc(Cl)cc3)o2)cc(OC)c1,inactive
20,CCN(CC)CCOc1ccc(C(=C(Cl)c2ccccc2)c2ccccc2)cc1,inactive
